# Tb PYK inh: qHTS of Trypanosoma Brucei Inhibitors; AID 624173, 2012; pyruvate kinase (Trypanosoma brucei), Q57TT1; 410,000 tested, 0.12% active; Potency, µM (series often up to 76.8 µM), for inactives: at the top dose activity, negative = inhibition, actives largely listed as inhibitors; TbPYK enzyme, Kinase-Glo Plus ATP luminescence, 45 min; also: potency is read from the fitted curve at half-maximal effect; nearly all actives have a fitted effect of over 50% in size
#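 ADP (130 uM final) triggers the TbPYK reaction after compound addition; incubation is 45 min at room temperature. Kinase-Glo Plus is then added and luminescence imaged. Normalized data are fitted to concentration-effect curves.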
# HCMV inh: qHTS Assay for inhibitors of the human cytomegalovirus (HCMV); HFF cells, HCMV-luciferase reporter, 72 h; hits give low values; activity change, negative = inhibition, % at 57.5 µM; 410,000 tested, 4.5% active; in the data active = activity change below about -60%; inconclusive = no clear call, values can overlap the other calls; inactive = above about -39%
#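 After 16 h attachment at 37C, HFF cells received test compound and HCMV-luciferase (1 PFU/cell); reporter luminescence read 72 h later, data normalized against buffer-only and known inhibitor Salinomycin.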
# VACV mCherry inh: qHTS for Stage-Specific Inhibitors of Vaccinia Orthopoxvirus: mCherry Reporter Primary qHTS; Vaccinia virus mCherry reporter infection, fluorescence; 310,000 tested, 0.63% active; Potency, µM (top dose mostly 36.5 µM), inactives show top-dose activity change, negative = inhibition, most hits filed as inhibitors; calls by dose curve; tested in A549 cells; also: potency is read from the fitted curve at half-maximal effect; nearly all actives have a fitted effect of over 35% in size
# LmPK inhibitor: qHTS Assay for Inhibitors of Leishmania Mexicana Pyruvate Kinase (LmPK); Potency, µM (highest dose often 57.5 µM), for inactives: at the highest dose activity change, negative = inhibition, hits mostly inhibitors; purified LmPK, Kinase-Glo ATP luminescence, 1 h; 290,000 tested, 0.37% active; Q27686; also: potency is read from the fitted curve at half-maximal effect
# Target sequence (Q27686 whole entry, looked up): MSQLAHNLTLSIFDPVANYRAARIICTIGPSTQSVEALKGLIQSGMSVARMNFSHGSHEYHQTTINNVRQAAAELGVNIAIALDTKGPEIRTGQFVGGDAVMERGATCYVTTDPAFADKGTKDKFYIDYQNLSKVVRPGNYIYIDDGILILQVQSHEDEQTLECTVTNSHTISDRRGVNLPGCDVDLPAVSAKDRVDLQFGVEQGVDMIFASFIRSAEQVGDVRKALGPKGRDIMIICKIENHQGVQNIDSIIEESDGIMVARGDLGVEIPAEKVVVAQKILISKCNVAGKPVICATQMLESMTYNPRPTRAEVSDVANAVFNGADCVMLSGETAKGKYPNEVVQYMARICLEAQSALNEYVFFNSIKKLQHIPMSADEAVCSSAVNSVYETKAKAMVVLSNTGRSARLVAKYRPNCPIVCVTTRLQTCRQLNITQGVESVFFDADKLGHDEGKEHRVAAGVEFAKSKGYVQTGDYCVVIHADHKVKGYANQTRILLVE
#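 Kinase-Glo luminescence read after 1 h RT reaction of 0.1 nM LmPK with 0.5 mM PEP and 0.1 mM ADP. Activity scaled between uninhibited and enzyme-free controls.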
# Vaccinia Venus: qHTS for Stage-Specific Inhibitors of Vaccinia Orthopoxvirus: Venus Reporter Primary qHTS; Vaccinia virus Venus reporter expression, fluorescence; Potency, µM (top dose mostly 36.5 µM), without a hit: at the top dose activity change, negative = inhibition, hits mostly inhibitors; 330,000 tested, 0.46% active; AID 720580, 2013; calls by dose curve; tested in A549 cells; also: potency is read from the fitted curve at half-maximal effect; nearly all actives have a fitted effect of over 30% in size
# * hit, by the source's call; i = inactive; ? = inconclusive; . = no result given; [ ] = remark or other dose. Sampled rows, rich in hits. Any-hit rate of the full collection: about 5%. Unless noted, calls follow the shape of the dose curve; as a rule, active = well fitted curve in the direction sought with a large enough effect; inconclusive = small, poorly fitted or top-dose-only effect, or another doubt; inactive = no such curve, though single readings can be large; an effect the other way counts as inactive or inconclusive. % is scaled to controls: 0 for no effect and ±100 for the full control effect.
SMILES,Tb PYK inh,HCMV inh,VACV mCherry inh,LmPK inhibitor,Vaccinia Venus
O=C(NC(=S)Nc1ccccn1)c1ccc(-c2ccccc2)cc1,-6%,-20,11µM*,-14%,-29%
Cc1[nH]c2ccccc2c1C(=O)CNc1nccs1,-8%,26,i,-5%,-2%
Cc1c(NC(=O)CN2c3ccccc3CC2C)c(=O)n(-c2ccccc2)n1C (stereo not given),1%,18,-19%,0%,-6%
Cc1cccc(-n2c(Cc3ccccc3)n[nH]c2=S)c1,?,?,-9%,7.1µM*,3%
CCN(CC)S(=O)(=O)c1cc(NC(=O)c2ccc3c(c2)NC(=O)C(C)S3)ccc1C (stereo not given),-26%,-80*,.,.,.
O=C(CN1CCCCC1)Nc1ccc(S(=O)(=O)N2CCCCCC2)cc1,-3%,-2,.,2%,.
O=C(NCCCCCCNC(=O)c1ccccc1O)c1ccccc1O,-7%,-79*,?,8%,-19%
CCCCNCC1C(Oc2ccc(Cl)cc2)C(=O)N1c1ccccc1C (stereo not given),-2%,-79*,i,16%,?
C=CCn1c(SCC(=O)Nc2sccc2C(N)=O)nc2ccc(Cl)cc2c1=O,-9%,-82*,.,2%,?
Cc1nnc(C)c2c(C)n(-c3ccc(Br)cc3)c(C)c12,.,.,.,6%,.
O=c1cccccc1NN=C1CCCCCC1,0%,21,-11%,-13%,-3%
COC(=O)c1cc(OC)c(OC)cc1NC(=O)CN1C(=O)c2ccccc2C1=O,2%,17,.,6%,.
CCOc1ccccc1Nc1cc(C)nc2ccccc12,-6%,-62*,?,.,-24%
COc1cc2c(C#CCCCO)c(-c3ccsc3)oc(=O)c2cc1OC,-6%,-61*,i,.,-25%
CC(C)(C)c1ccc(OCC(O)CN(CCO)CC(O)Cn2ccc3ccccc32)cc1 (stereo not given),-1%,-17,.,6%,.
Cc1ccc(-n2nnc3c(=O)n(CC(=O)OCc4ccccc4)cnc32)cc1,-12%,14,i,3%,-12%
Cc1cccc(/C=N\NC(=O)c2ccc(Cl)cc2)c1O,-6%,-101*,2.5µM*,2%,?
CCCCCCCCN1C(=O)[C@H](CC(=O)NCc2ccc(OC)c(OC)c2)C[C@@]2(C(=O)OC)CCCCC=C12,2%,23,?,.,-12%
COc1ccc(N2CC(O)=C(c3n(C)c4ccccc4[n+]3C)C2=N)cc1,?,-81*,-18%,3%,-9%
COc1cccc(N=Nc2ccc(O)c3ncccc23)c1,-19%,-100*,?,-1%,?
CC/C=C\C/C=C\C/C=C\CCCCCCCCCC(=O)O,.,.,i[3.33 µM],.,-16%[3.33 µM]
Oc1ccc(-c2n[nH]c(=S)n2-c2ccc3c(c2)OCCO3)c(O)c1,2.8µM*,-101*,?,?,-26%
Cc1ccc(O)c(N=NC2=C(O)CC(C)(C)CC2=O)c1,9%,-101*,?,-9%,?
CC1(C)Cc2nc(N3CCCC3)c(C#N)cc2CO1,3%,34,-18%,-1%,-16%
Cn1c(=O)oc2cc(S(=O)(=O)N3CCC(C(=O)N4CCN(c5ccccc5)CC4)CC3)ccc21,13%,?,i,0%,-14%
SMILES,Tb PYK inh,HCMV inh,VACV mCherry inh,LmPK inhibitor,Vaccinia Venus
C(=N\Nc1ncnc2sc3c(c12)CCC3)/c1cccs1,.,-102*,.,-1%,.
C/C=C/C=[N+](\[O-])C(C)/C(=N/O)c1ccc(F)cc1 (stereo not given),-8%,-75*,.,-2%,.
CS(=O)c1nc(-c2ccc(Br)cc2)cc(-c2ccccc2)c1C#N (stereo not given),-2%,-98*,?,-8%,?
COCCCNC(=O)CSC1=Nc2ccccc2C2=NC(Cc3c[nH]c4ccccc34)C(=O)N12 (stereo not given),-4%,96,-14%,-1%,-10%
CN=C(c1ccc(C)cc1)n1c(=S)nc(-c2ccc(C)cc2)n(C)c1=S,-4%,15,0%,-4%,1%
CC1(C)CC(N2CCCC2)=CC(=[N+]2CCCCCC2)C1,-2%,-98*,.,2%,.
O=C(Cn1nc(-c2ccccc2Cl)ccc1=O)Nc1ccccc1-c1ccccc1,6%,-64*,-18%,-5%,-14%
Fc1ccc(NC(=S)N2CCSC2c2cccs2)cc1 (stereo not given),-11%,?,-12%,-9%,-5%
CN1CCN(C(=O)CCN2C(=O)/C(=C\c3ccc(Cl)cc3)SC2=S)CC1,-4%,.,.,-8%,.
O=C1CCN(C(=O)c2ccccc2)c2ccccc21,5%,-28,-4%,.,-15%
Cc1cc(C)c(NC(=S)NC(=O)c2ccc(-c3ccccc3)cc2)c(C)c1,-4%,-84*,-14%,1%,-4%
CC(O)(c1ccccc1)c1nc(-c2ccncc2)cs1 (stereo not given),2%,-8,-11%,.,?
CCOc1ccc(CN2CCN(C/C=C/c3ccc(OC)cc3)CC2CCO)cc1 (stereo not given),5%,-18,-6%,4%,0%
COc1cc(C(=O)NCC(c2cccnc2)N2CCN(C)CC2)cc(OC)c1OC (stereo not given),2%,-33,.,1%,.
CCOC(=O)c1cc2[nH]c3ccccc3c2[n+](-c2ccc([N+](=O)[O-])cc2)c1C,-6%,-13,-22%,-1%,-9%
CN(CC(O)COc1ccc(OCC(O)CN(C)C2CCCCC2)cc1)C1CCCCC1 (stereo not given),3%,?,i,-5%,-23%
CC(C)(C)c1ccc(S(=O)(=O)NC(=O)C2(C)CCN2C(=O)Cc2ccc(Cl)cc2Cl)cc1 (stereo not given),-1%,0,i,.,8%
O=C(Nc1ccc2c(c1)OCO2)C1Cc2c(-c3ccc4c(c3)OCO4)ccnc2O1 (stereo not given),-6%,-62*,-9%,.,-18%
COc1ccccc1Nc1ccc(C(=O)O)cc1[N+](=O)[O-],-1%,0,i,0%,-2%
Cn1nnc2c[n+](CC(=O)c3ccc4ccccc4c3)cc(Br)c21,-6%,-97*,?,4%,?
CC1OC(OC2CC(O)C3(CO)C4C(O)CC5(C)C(C6=CC(=O)OC6)CCC5(O)C4CCC3(O)C2)C(O)C(O)C1O (stereo not given),-6%,-72*,0.089µM*,.,?
COc1cc(/C=C2\COC/C(=C\c3cc(OC)c(OC)c(OC)c3)C2=O)cc(OC)c1OC,-5%,-98*,?,5%,?

# Screening results: PubChem BioAssay, National Center for Advancing Translational Sciences (NCATS)
